Data reported in PubChem BioAssay (NCI).
About 83,000 compounds went through this panel and 20% of them were active in at least one assay; those are over-represented in the sample as a whole.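 For each line, cells grew in 96-well plates with the test compound present at a single concentration for 48 hours.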 Calls of active or inactive are those of the source. How the source made its calls: active means growth percent below 10; inactive means the rest.

How the values were obtained:
Experiment in all cases: NCI-60 one-dose screen, 48 h (100 = growth as untreated, 0 = no growth, -100 = all killed)
Conditions in all cases: 10 µM unless noted
[1] = test system: DU-145 prostate
[2] = test system: K-562 leukemia
[3] = test system: MALME-3M melanoma
[4] = test system: MDA-MB-231 breast
[5] = test system: RXF 393 renal
[6] = test system: SF-268 CNS
[7] = test system: SF-295 CNS
[8] = test system: SF-539 CNS
[9] = test system: UACC-257 melanoma
[10] = test system: M14 melanoma

Measured: growth

O=C(O)c1cn(C2CC2)c2cc(N3CCN(C(=O)/C=C/c4ccc(Cl)cc4)CC3)c(F)cc2c1=O
inactive: [1] 84.4% | [2] 74.2% | [3] 84.6% | [4] 68.1% | [5] 72% | [6] 62.4% | [7] 80.7% | [8] 72.2% | [9] 81.9% | [10] 82.8%

COc1cc(NC(N)=NCCC(C)(C)Oc2ccc(C(F)(F)F)cc2)ncc1C#N
inactive: [6] 30.8% | [8] 11.7%
active: [1] -32.6% | [2] -43.7% | [3] -81.2% | [4] -54.4% | [5] -50.4% | [7] -40.7% | [9] -46.2% | [10] -68.3%

CN(C)CCN1C(=O)c2ccc3c4c(ccc(c24)C1=O)C(=O)N(CCN=C=S)C3=O
active: [1] -97.1% | [2] -29.7% | [3] -63.7% | [4] -84.5% | [5] -98.5% | [6] -89% | [7] -71.7% | [8] -81.7% | [9] -95.3% | [10] -77.5%

O=C(O)COc1ccc(-c2cssc2=S)cc1
inactive: [1] 120% | [2] 115% | [3] 97% | [4] 110% | [5] 107% | [6] 105% | [7] 97.3% | [8] 96.3% | [9] 94.5% | [10] 105%

C=C[C@@H]1C[C@H](O)Cc2c(C)cc(C)cc2N1
inactive: [1] 102% | [2] 92% | [3] 103% | [4] 101% | [5] 108% | [6] 97.5% | [7] 91.9% | [8] 92.3% | [9] 97.6% | [10] 98.9%

O=c1[nH]c(-c2ccccc2)nc(CN2CCCCC2)c1O
inactive: [1] 113% | [2] 112% | [3] 128% | [4] 102% | [5] 120% | [6] 105% | [7] 121% | [8] 108% | [9] 113% | [10] 108%
